Screening results (PubChem BioAssay)
In the library only some 9.9% were active in any assay of this set; here they are far more common.
Tau FP inhib: blocks human tau fibril formation measured by polarization; Potency, µM (top dose mostly 57.7 µM), without a hit: at the highest dose activity, negative = inhibition, usual class: inhibitors; hit rate 0.39% among 280,000; AID 1468; K18 P301L tau heparin fibrillization, Alexa594 FP, 6 h; P10636; further: nearly all actives have a fitted effect of over 55% in size
Target sequence (P10636 561-689 P618L limits assumed): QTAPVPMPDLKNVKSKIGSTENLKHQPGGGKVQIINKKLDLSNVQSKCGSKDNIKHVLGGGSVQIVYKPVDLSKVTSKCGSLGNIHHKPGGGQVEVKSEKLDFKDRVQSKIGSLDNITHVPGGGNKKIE
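Steps: dispense K18 P301L tau (15 uM plus 0.24 uM Alexa 594 tracer, final) in pH 7 sodium acetate; add compound; add heparin (20 uM final); incubate 6 hr, 37 C; add ThT (30 uM final); after 1 hr ambient, read FP.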
ALDH1A1 inh: inhibitors of human aldehyde dehydrogenase 1A1 | P00352 | Purified ALDH1A1, NADH fluorescence, propionaldehyde substrate | Potency, µM (series often up to 75.3 µM), for the others: at the highest dose activity, negative = inhibition, hits mostly inhibitors | hit rate 7.3% among 220,000 | AID 1030; active means well fitted inhibition curve with a large enough effect, not every such curve was filed as active; inconclusive means small, poorly fitted or top-dose-only effect, or another doubt; inactive means no such curve, though single readings can be large or run the other way;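 further: plate controls were no enzyme wells and a reference inhibitor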
KDM4E inh: blocks human JMJD2E demethylase activity | Potency, µM (doses to about 57.1 µM), without a hit: at the top dose activity change, negative = inhibition, usual class: inhibitors | B2RXH2 | hit rate 1.6% among 230,000 | JMJD2E catalytic domain, FDH-coupled NADH fluorescence (FDH is formaldehyde dehydrogenase) | AID 2147; active means well fitted inhibition curve with a large enough effect, not every such curve was filed as active; inconclusive means small, poorly fitted or top-dose-only effect, or another doubt; inactive means no such curve, though single readings can be large or run the other way;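 further: 0% = wells with enzyme and -100% = buffer wells without enzyme; nearly all actives have a fitted effect of over 50% in size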
Target sequence (B2RXH2 1-337 limits assumed): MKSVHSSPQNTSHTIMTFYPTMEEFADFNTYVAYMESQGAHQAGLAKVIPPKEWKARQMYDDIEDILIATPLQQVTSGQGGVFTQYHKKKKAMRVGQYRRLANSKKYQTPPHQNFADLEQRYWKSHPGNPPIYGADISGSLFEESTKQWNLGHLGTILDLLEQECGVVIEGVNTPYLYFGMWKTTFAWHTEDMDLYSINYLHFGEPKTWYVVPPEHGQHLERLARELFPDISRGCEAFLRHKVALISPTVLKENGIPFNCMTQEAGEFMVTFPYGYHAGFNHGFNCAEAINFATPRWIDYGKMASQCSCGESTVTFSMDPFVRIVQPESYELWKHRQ
Tau fluor counter: counter-screen for tau fibril formation inhibitors. tau K18 P301L Alexa594 fluorescence, heparin fibrillization. hit rate 0.93% among 280,000. AID 1463. Potency, µM (top dose mostly 57.7 µM), for the others: at the highest dose activity change, negative = decrease; further: nearly all actives have a fitted effect of over 55% in size
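Human K18 P301L tau (15 uM unlabeled plus 0.24 uM Alexa 594-labeled, final) in 100 mM sodium acetate pH 7 was mixed with compound and 20 uM heparin and incubated 6 hr at 37 C.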
HPGD block: inhibitors of human 15-hydroxyprostaglandin dehydrogenase (HPGD); purified HPGD, NADH fluorescence kinetic, PGE2 substrate; AID 894; P15428; hit rate 4.3% among 150,000; Potency, µM, for the others: top-dose activity change, negative = inhibition, most hits filed as inhibitors; active means well fitted inhibition curve with a large enough effect, not every such curve was filed as active; inconclusive means small, poorly fitted or top-dose-only effect, or another doubt; inactive means no such curve, though single readings can be large or run the other way
Target sequence (P15428 whole entry, looked up): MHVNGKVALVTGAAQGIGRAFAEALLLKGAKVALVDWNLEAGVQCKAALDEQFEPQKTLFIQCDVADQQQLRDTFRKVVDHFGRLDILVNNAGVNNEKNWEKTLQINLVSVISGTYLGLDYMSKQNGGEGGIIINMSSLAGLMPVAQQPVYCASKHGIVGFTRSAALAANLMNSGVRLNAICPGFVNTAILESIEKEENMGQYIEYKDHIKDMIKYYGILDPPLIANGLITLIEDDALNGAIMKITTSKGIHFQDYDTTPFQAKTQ
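NADH formation kinetics: reaction with 30 uM PGE2 and 1 mM NAD+ (final), 20 nM enzyme, Tris-HCl pH 8 with Tween 20, after 15 min compound preincubation at room temperature. Fluorescence change, last versus first of five reads.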
Tau fibril ThT: inhibitors of human tau fibril formation, thioflavin T binding; AID 1460; Potency, µM (series often up to 57.4 µM), inactives show at the top dose activity, negative = inhibition, most hits filed as inhibitors; hit rate 2.1% among 270,000; P10636; recombinant tau K18 P301L, heparin-induced fibrillization, ThT fluorescence; further: nearly all actives have a fitted effect of over 55% in size
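ThT emission at 510 nm, taken 1 hr after adding 30 uM dye, quantifies aggregates formed when 20 uM heparin acts on human tau K18 P301L for 6 hr at 37 C.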
* marks the source's active call; other numbers are inactive results; ? = inconclusive; . = no result shown; ! = not confirmed by another sample; [ ] = another dose, or the depositor's remark. Unless noted, the call rests on the fitted dose curve; in most records, active means well fitted curve in the direction sought with a large enough effect; inconclusive means small, poorly fitted or top-dose-only effect, or another doubt; inactive means no such curve, though single readings can be large; an effect the other way counts as inactive or inconclusive. Unless noted, on the % scale 0 is the no-effect control and ±100 the full control effect; potency means the concentration at half of the fitted maximal effect.

SMILES	Tau FP inhib	ALDH1A1 inh	KDM4E inh	Tau fluor counter	HPGD block	Tau fibril ThT
CC(C)C[C@H]1C(=O)N2CCC[C@H]2[C@]2(O)O[C@](NC(=O)[C@@H]3C=C4c5cccc6[nH]c(Br)c(c56)C[C@H]4N(C)C3)(C(C)C)C(=O)N12	8.0%	-1.2%	.	?	-12.2%	?
COC(=O)CSc1n[nH]c(=S)s1	-5.8%	11.2µM*	-15.6%	-2.0%	39.8µM*	-1.4%
O=C(O)c1cccc([As]=[As]c2cccc(C(=O)O)c2)c1 (configuration not stated)	.	-7.4%[13.5 µM]	.	.	-2.8%	.
BrCC(Br)(Br)Br	.	2µM*	.	.	-12.6%	.
CN1C[C@H](C(=O)N[C@]2(C)O[C@@]3(O)[C@H]4CCCN4C(=O)[C@H](Cc4ccccc4)N3C2=O)C[C@H]2c3cccc4[nH]cc(c34)C[C@@H]21	7.3%	1.1%	?	7.08µM*[quencher]	-4.6%	?
CC(=O)Oc1ccc(Cl)c2cccnc12	-8.2%	5.7%	17.8µM*	-27.6%	-7.0%	-22.8%
CCOC(=O)CSc1nn(-c2ccccc2)c(=S)s1	?	?	0.8%	-19.4%	.	-11.3%
COc1cc2c(cc1O)C(CCc1ccc(Cl)cc1)N(C)CC2 (configuration not stated)	6.3%	-4.7%	0.1%	-4.9%	-8.1%	-7.4%
O=NN(CCCl)C(=O)NCCCl	2.1%	3.16µM*!	8.8%	2.1%	-3.6%	0.0%
CC(C)[C@@]1(NC(=O)[C@@H]2C[C@H]3c4cccc5[nH]cc(c45)C[C@@H]3N(C)C2)O[C@@]2(O)[C@H]3CCCN3C(=O)[C@H](Cc3ccccc3)N2C1=O	-0.1%	8.1%	1.9%	12.6µM*[quencher]	-5.1%	?
CC1(C)CC(=O)C(C2(O)C(=O)NC(=O)NC2=O)=C(O)C1	?	8.1%	-18.8%	-18.0%	-0.2%	6.31µM*
CC(C)c1ccc(N2C(=O)NC(=O)/C(=C/c3cnc(-c4ccccc4)nc3)C2=O)cc1	?	18.9µM*	8.91µM*	-23.4%	12.6µM*	15.8µM*
CC1CC(C)CN(CC(=O)c2ccc(OC(F)F)cc2)C1 (configuration not stated)	-7.0%	1.26µM*	-0.1%	-5.9%	-8.5%	-13.1%
COc1ccc(OC)c(N2C(=O)NC(=O)/C(=C/c3ccc([N+](=O)[O-])s3)C2=O)c1	14.1µM*	?	25.1µM*	?	.	12.6µM*
Cc1ccc2c(c1)=C/C(=C\c1c(O)[nH]c(=S)[nH]c1=O)C(=O)N=2	?	3.55µM*	?	-13.1%	-14.7%	?
Clc1cc(Cl)c(Cl)c(Cl)c1	.	?	.	.	-21.6%	.
C=CC(=O)OCC(CO)(COC(=O)C=C)COC(=O)C=C	.	0.398µM*	.	.	-5.0%	.
COc1cc([C@H]2c3cc4c(cc3[C@@H](O)[C@@H]3COC(=O)[C@H]23)OCO4)cc(OC)c1OC	.	-4.6%[20.9 µM]	-3.6%[25.5 µM]	.	2.8%	.
COC1=CC(=O)O[C@@H](/C=C/c2ccccc2)C1	.	12.6µM*	.	.	-9.5%	.
CCC1C2CC3C4N(C)c5ccccc5[C@]45CC(C2C5O)N3C1O (some centres not stated)	-6.8%	10.3%	8.5%	-11.5%	-2.1%	-9.7%
CC(C)n1cnc2c(C(=O)N[C@H]3CN4CCC3CC4)cc(Cl)cc21	7.4%	2.1%	-4.2%	-10.8%	-7.4%	-2.7%
COC(=O)[C@]1(C)CC[C@@]2(C)CC[C@@]3(C)C4=CC=C5C(=CC(=O)C(O)=C5C)[C@@]4(C)CC[C@@]3(C)C2C1 (some centres not stated)	?	-10.3%	?	?	20µM*	28.2µM*
CCc1ccc(N2C(=O)NC(=O)/C(=C\c3cccn3CCOc3ccc(C(C)C)cc3)C2=O)cc1	-6.6%	7.3%	3.6%	-6.5%	-6.7%	?
CCOC(=O)c1c(C)n(Cc2ccco2)c2ccc(OC)cc12	-4.8%	-8.0%	?	-24.2%	-7.3%	?
CCC1/C=C/C=CCC(C)C(O)[C@@](C)(O)C(=O)C(C)C(O)C(C)C(=O)C(C)C(O)C(C)C=CC(=O)O[C@H]2C(C)C(CC1)O[C@]1(CCC(C)C(CC(C)O)O1)C2C (some centres not stated)	-3.8%	12.8%	-4.2%	-24.8%	-21.3%	?
SMILES	Tau FP inhib	ALDH1A1 inh	KDM4E inh	Tau fluor counter	HPGD block	Tau fibril ThT
O=C(O)C[C@H]1OCC=C2CN3CC[C@]45c6ccccc6N[C@@H]4[C@H]1[C@H]2C[C@H]35	.	-8.2%[13.5 µM]	.	.	-7.4%	.
C=C1C/C(=C\C)C(=O)O[C@@H]2CCN3CC=C(COC(=O)[C@@]1(C)O)[C@H]23	.	18.1%[20.9 µM]	?	.	3.3%	.
CSc1ncc(/C=C2/C(=O)NC(=O)N(c3ccc(C(C)C)cc3)C2=O)cn1	?	14.1µM*	?	-18.0%	?	25.1µM*
NS(=O)(=O)C[C-]1C=C[CH]([Sb-]([Cl])([Cl])([Cl])([Cl])[Cl])C=C1.c1ccncc1 (configuration not stated)	.	3.55µM*	.	.	-9.8%	.
O=[N+]([O-])/C=C/c1c(OCc2ccccc2)ccc2ccccc12	3.8%	-8.3%	-2.9%	-2.4%	15.8µM*	?
O=C1OC(=O)C2C3CCC(O3)C12 (configuration not stated)	11.1%	-6.2%	22.4µM*!	-5.1%	-6.2%	-10.1%
NC(N)=NCCCCCCCCCCN=C(N)N	8.3%	5.3%	12.2%	5.4%	4.1%	11.4%
NCCP(=O)(O)O	.	?	.	.	-3.1%	.
CN1C[C@H](C(=O)N[C@@]2(C)O[C@@]3(O)[C@H]4CCCN4C(=O)[C@@H](Cc4ccccc4)N3C2=O)C=C2c3cccc4[nH]cc(c34)C[C@@H]21	.	-12.8%[13.5 µM]	.	.	-6.6%	.
COc1ccc(C(C#N)N2CCOCC2)cc1 (configuration not stated)	-0.6%	35.5µM*	6.5%	3.4%	3.2%	-0.7%
CCN1C(=O)/C(=C\c2ccc([N+](=O)[O-])s2)C(=O)NC1=S	?	27.0%	2.51µM*	?	.	3.55µM*
O=C1C2C3CCC(O3)C2C(=O)N1CCO (configuration not stated)	-6.4%	.	-3.6%	-2.0%	.	2.3%
COC(=O)c1c(C)n(Cc2ccco2)c2ccc(O)cc12	-3.5%	20µM*	-5.3%	-22.2%	-23.6%	-15.1%
CCCCCCCCCCCCCCC[C@@H](O)[C@@H](N)COP(=O)(O)O	3.5%	3.4%	-1.3%	2.4%	-8.9%	1.2%
CC(=O)C1CCC2C3CCC4=CC(=O)CC[C@@]4(C)C3CC[C@]12C (some centres not stated)	8.4%	?	-6.9%	-9.0%	-2.1%	?
O=C1NC(=O)N(Cc2ccccc2)C(=O)/C1=C/c1cnc(-c2ccccc2)nc1	?	14.1%	22.4µM*	-20.9%	.	?
